Compound activity from PubChem.
NALP1 yeast inh – NALP1 inflammasome inhibitors in reconstituted yeast, colorimetric, S. cerevisiae, triplicate retest. inhibition, % at 10 µM. S. cerevisiae NALP1/ASC/caspase-1 growth, X-gal OD620, 72 h. hit rate 0.61% among 280,000; in the data active = inhibition mostly above about 24%, no sharp cut-off; inactive = mostly below about 32%
NALP3 yeast inh – NALP3 inflammasome inhibitors in reconstituted yeast, primary screen, luminescence, uHTS. inhibition, % at 10 µM. hit rate 0.39% among 330,000. Yeast reconstituted NLRP3/ASC/caspase-1, beta-gal luminescence, 24 h;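 active = inhibition of 50% or more; inactive = inhibition below 50%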
tim10-1 inh – growth inhibitors of tim10-1 mutant yeast, primary screen, luminescence, uHTS; S. cerevisiae tim10-1 ts strain growth, BacTiter-Glo, 24 h; inhibition, % at 20 µM; hit rate 2.2% among 330,000;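 active = inhibition of at least 40%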;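 note: mutant grown at 25 °C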
tim23-1 inh – growth inhibitors of tim23-1 mutant yeast, primary screen, luminescence, uHTS; S. cerevisiae tim23-1 growth, BacTiter-Glo luminescence, 24 h; inhibition, % at 20 µM; hit rate 1.3% among 330,000; AID 463212, 2010;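 active = growth inhibition of the mutant yeast at or above 50%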;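 note: temperature-sensitive mutant grown at 25 °C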
TIM10 inh – growth inhibitors of isogenic TIM10 control yeast, primary screen, counter-screen for tim10-1 yeast inhibitor project, luminescence, uHTS. S. cerevisiae TIM10 strain growth, BacTiter-Glo luminescence, 24 h. inhibition, % at 10 µM. hit rate 1.4% among 330,000. AID 463195, 2010;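 active = inhibition of 40% or more at the single tested concentration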;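 note: wild-type TIM10 isogenic control strain grown at permissive 25 °C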
PfHsp90 set2 – growth inhibition of PfHsp90-expressing yeast, primary screen, antimalarial PfHsp90 inhibitor project, S. cerevisiae, BacTiter-Glo luminescence, single point, set 2; BacTiter-Glo ATP, 48 h; yeast lacking PDR1 and PDR3 efflux regulators; inhibition, % at 9.4 µM; hit rate 0.32% among 310,000;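 active = every replicate shows inhibition above about 80%, whatever the replicate mean, limit read from the data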
tim10-1 conf – growth inhibitors of tim10-1 mutant yeast, confirmation, single concentration, luminescence, S. cerevisiae; shares compounds with tim10-1 inh; S. cerevisiae tim10-1 ts strain growth, BacTiter-Glo, 24 h; inhibition, % at 20 µM; hit rate 56% among 7,400; AID 463213, 2010;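 active = inhibition of yeast growth at or above a set limit in either of two repeat tests at 20 µM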;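 note: tim10-1 mutant grown at permissive 25 °C to find synthetic lethal compounds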
Numbers stand for hits; 0 = inactive; - = no result given. An excerpt weighted towards active compounds, which were near 4.1% of everything screened.

SMILES	NALP1 yeast inh	NALP3 yeast inh	tim10-1 inh	tim23-1 inh	TIM10 inh	PfHsp90 set2	tim10-1 conf
COc1ccc(-c2[nH]ncc2N=Nc2ccccc2)cc1	0	0	58	0	0	0	37
CC1(C)Cc2c(sc(NC(=O)c3ccc(S(=O)(=O)N4CCCCCC4)cc3)c2C#N)C(C)(C)N1	0	0	0	0	0	0	-
Cc1ccc(-c2nn3c(C)nnc3c3ccccc23)cc1S(=O)(=O)N1CCN(CCO)CC1	0	0	44.3	0	0	0	0
O=C(Cc1ccccc1Cl)Nc1cccc(S(=O)(=O)N2CCCCCC2)c1	-	0	0	0	0	0	-
Cc1onc(-c2ccccc2)c1C(=O)Nc1ccc(NC(=O)c2c(-c3ccccc3)noc2C)cc1	-	0	0	0	0	0	-
C=CC(=O)Oc1ccc(N2Cc3ccccc3C2=O)cc1	-	0	60	0	0	-	68
CCN(CC)S(=O)(=O)c1ccc(N/N=C/c2ccc(O)cc2)nc1	0	0	41.6	0	0	0	34.2
COc1ccccc1NC(=O)c1ccc(NC(=O)COC(=O)c2cccnc2Cl)cc1	-	0	0	0	0	0	-
CCNC(=S)N/N=C(\C)c1cc2ccccc2o1	0	0	0	0	0	0	-
C[C@@H](C(=O)N=c1sc2ccccc2n1C)N1C(=O)C2CC=CCC2C1=O (some centres undefined)	-	-	-	-	-	0	-
CCOc1ccc(NS(=O)(=O)c2ccc(C(=O)N(C)Cc3cccc(OC)c3OC)cc2)cc1	0	0	0	0	0	0	-
Cc1sc(N)nc1-c1c(C)n(C)c2ccccc12	0	0	68	0	0	0	0
COc1cc2cc(/C=C/C(=O)c3ccco3)c(Cl)nc2cc1OC	0	0	0	0	0	0	-
CC[n+]1c(C)sc2c(C)cc(C)cc21	0	0	42	0	0	0	34
COc1ccc(Sc2cnn(-c3ccccc3)c(=O)c2Cl)cc1	0	0	48	0	0	0	45
COc1ccccc1-c1nnc2sc(C3CCCCC3)nn12	0	0	42.7	0	0	0	0
O=C(O)c1cnnc2ccccc12	-	-	-	-	-	0	-
COc1cc(CCC(=O)Nc2c(C(=O)N3CCN(c4ccccc4OC)CC3)oc3ccccc23)on1	0	0	42	0	0	0	0
Cc1ccc(C)c(NS(=O)(=O)c2c(C)nc3sccn3c2=O)c1	0	0	0	0	0	0	-
CCOc1ccc(C(=O)N2CCN(S(=O)(=O)c3cccs3)CC2)c(OCC)c1	0	0	0	0	0	0	-
Cc1ccc(F)c(NC(=O)c2c(-c3ccccc3)noc2C)c1	0	0	46.9	0	0	0	42.9
Nc1c(N2CCN(c3ccccc3)CC2)c2ccccc2oc1=O	0	0	49.4	0	0	0	27.4
CCOc1cc(-c2cc(-c3ccc(C)cc3)nc(N)c2C#N)ccc1O	0	0	42	0	0	0	0
O=S(=O)(c1ccc2[nH]ccc2c1)N1CCCCCC1	0	0	43.9	0	0	0	0
COC(=O)c1ccc(CNC(=O)CCNC(=O)c2ccco2)cc1	-	0	0	0	0	0	-
O=C(c1cc2cc(F)ccc2[nH]1)N1CCN(Cc2ccc3c(c2)OCO3)CC1	0	0	44.5	0	0	0	0
